Source: PubChem BioAssay
Most compounds without a hit are left out; they make up all but 3.1% or so of the library.
Tau fibril ThT = tau fibrillization inhibition (ThT binding) | Potency, µM (series often up to 57.4 µM), for inactives: at the highest dose activity, negative = inhibition, most hits filed as inhibitors | 2.1% of 270,000 active | recombinant tau K18 P301L, heparin-induced fibrillization, ThT fluorescence | AID 1460 | P10636; note: nearly all actives have a fitted effect of over 55% in size
Target sequence (P10636 561-689 P618L limits assumed): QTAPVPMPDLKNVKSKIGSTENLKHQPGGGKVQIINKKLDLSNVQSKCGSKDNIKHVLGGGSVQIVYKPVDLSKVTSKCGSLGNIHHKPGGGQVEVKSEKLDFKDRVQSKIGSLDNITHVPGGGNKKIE
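Heparin-induced (20 uM) aggregation of recombinant human K18 P301L tau, 15 uM unlabeled with 0.24 uM labeled, pH 7 acetate buffer, 6 hr at 37 C with compound. Fibrils quantified by 30 uM ThT fluorescence after 1 hr ambient incubation.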
RGS12 GoLoco inh = RGS12 GoLoco-Gai1 interaction inhibition | Gai1:RGS12 GoLoco peptide FP, rhodamine, 10 min | Potency, µM (highest dose often 61.6 µM), for inactives: at the highest dose activity, negative = inhibition, actives largely listed as inhibitors | 0.44% of 230,000 active | AID 880; active = well fitted inhibition curve with a large enough effect, not every such curve was filed as active; inactive = no such curve, though single readings can be large or run the other way; note: nearly all actives have a fitted effect of over 30% in size
Target sequence (P63096 whole entry, looked up): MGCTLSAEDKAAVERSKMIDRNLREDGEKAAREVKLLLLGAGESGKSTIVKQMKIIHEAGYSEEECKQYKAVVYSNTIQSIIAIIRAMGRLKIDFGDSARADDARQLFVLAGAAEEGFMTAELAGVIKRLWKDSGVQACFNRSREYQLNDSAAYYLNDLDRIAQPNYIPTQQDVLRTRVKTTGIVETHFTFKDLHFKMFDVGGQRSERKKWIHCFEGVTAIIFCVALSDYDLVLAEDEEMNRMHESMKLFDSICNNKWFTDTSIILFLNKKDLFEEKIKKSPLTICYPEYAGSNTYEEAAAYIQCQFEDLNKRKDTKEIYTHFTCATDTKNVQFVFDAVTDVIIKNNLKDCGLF
Tau fluor cs = counter-screen for tau fibril formation inhibitors. 0.93% of 280,000 active. Potency, µM (doses to about 57.7 µM), for inactives: at the highest dose activity change, negative = decrease. AID 1463. tau K18 P301L (four-repeat tau fragment) Alexa594 fluorescence, heparin fibrillization; note: nearly all actives have a fitted effect of over 55% in size
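Human K18 P301L tau (15 uM unlabeled plus 0.24 uM Alexa 594-labeled, final) in 100 mM sodium acetate pH 7 was mixed with compound and 20 uM heparin and incubated 6 hr at 37 C.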
Tau fibril FP = blocks human tau fibril formation measured by polarization; Potency, µM (highest dose often 57.7 µM), for inactives: at the highest dose activity, negative = inhibition, hits mostly inhibitors; K18 P301L tau heparin fibrillization, Alexa594 FP, 6 h; P10636; 0.39% of 280,000 active; AID 1468; note: nearly all actives have a fitted effect of over 55% in size
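Recombinant K18 P301L […], labeled with Alexa 594 at 0.24 uM over 15 uM unlabeled; heparin inducer 20 uM final; 37 C, 6 hr; FP endpoint.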
TRb-SRC2 inh = TRbeta-SRC2 interaction inhibition; P10828; TRbeta-SRC2 peptide binding, fluorescence polarization; receptor liganded with 1 µM T3; Potency, µM (top dose mostly 106 µM), for the others: at the top dose activity change, negative = inhibition, usual class: inhibitors; 0.065% of 280,000 active; AID 1469;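 note: plate controls were bound peptide for no effect and peptide without receptor for full effect; nearly all actives have a fitted effect of over 50% in size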
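Assay buffer: 20 mM Tris-HCl, 100 mM NaCl, 10% glycerol, 1 mM EDTA, 0.01% NP-40, 1 mM DTT, 1 uM T3, 5% DMSO; TRb LBD 0.6 uM, Texas Red SRC2 20 nM; FP after 5 hr.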
TR SRC2 fluor cs = counter-screen for TRb-SRC2 inhibitors: fluorescence interference; TRb/SRC2 Texas Red total fluorescence interference; Potency, µM (doses to about 106 µM), for the others: at the highest dose fluorescence change, negative = quenching; 0.29% of 280,000 active; AID 1479; active = well fitted curve in either direction with a large enough effect; inconclusive = small, poorly fitted or top-dose-only effect
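Flags fluorescent or light-absorbing compounds by total fluorescence, S + 2P, at 555 nm excitation and 632 nm emission. Mixture: 20 nM Texas Red SRC2 peptide, 0.6 uM human TRb LBD, 1 uM T3, 5% DMSO; compound exposure 5 h at ambient temperature.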
An asterisk follows results filed as active; ? = inconclusive; . = no result given; [ ] = another dose, or the depositor's remark. Unless noted, calls come from the whole dose curve; as a rule, active = well fitted curve in the direction sought with a large enough effect; inconclusive = small, poorly fitted or top-dose-only effect, or another doubt; inactive = no such curve, though single readings can be large; an effect the other way counts as inactive or inconclusive. Unless noted, % is set by controls: 0 for no effect and ±100 for the full control effect; potency is the fitted concentration of half-maximal effect.

SMILES	Tau fibril ThT	RGS12 GoLoco inh	Tau fluor cs	Tau fibril FP	TRb-SRC2 inh	TR SRC2 fluor cs
O=C(O)CC/C(=C\c1ccc(N2CCCC2)c([N+](=O)[O-])c1)c1nc2ccccc2s1	4.5µM*	10%	-24%	-12%	9%	-3%
COc1ccccc1CNc1ncnc2ccc(-c3ccccc3CN(C)C)cc12	-7%	1%	-19%	-13%	-3%	-3%
COc1ccc(/C=C/C(=O)Nc2ccc(Cl)c(Cl)c2)cc1OC	?	.	10µM*[quencher]	14µM*	-3%	1%
COc1cc(C(Nc2ccccn2)c2ccc3ccc(C)nc3c2O)cc(OC)c1O (centres undefined)	16µM*	-26%	?	?	-4%	0%
C[N+]1(CCCCCCC(=O)/C=N/O)CCCCCC1	-1%	13µM*	-2%	-1%	5%	0%
O=c1cc(-c2ccccc2)oc2cc(O)cc(O)c12	?	16%	-14%	?	8%[201 µM]	-5%[201 µM]
CCOC(=O)c1ccc(NS(=O)(=O)c2ccc3[nH]c4c(c3c2)CCCCC4)cc1	-7%	.	6.3µM*[quencher]	?	-1%	-1%
COc1ccc(/C=N/NC(=O)Cn2c(Cc3ccc(OC)c(OC)c3)nc3ccccc32)cc1OC	-3%	5%	-2%	-1%	7%	?
Cc1ccccc1NC(=O)c1ccc(-c2ccc(Cl)cc2Cl)o1	?	4%	-22%	-4%	-14%	2%
COC(=O)C1CCN(C2=C(NS(=O)(=O)c3ccc(Cl)cc3)C(=O)c3ccccc3C2=O)CC1	14µM*	-2%	?	-14%	-1%	2%
CCOc1ccc(NC(=O)c2ccc(CNc3c(N4CCCC4)c(=O)c3=O)cc2)cc1	.	4%	-5%	3%	9%	0%
Oc1c(/C=N/c2ccccn2)sc2ccccc12	5.6µM*	211%	2.8µM*[fluorescent]	?	30%	15%
COc1cccc(NC(=O)Nc2cc(NC(=O)Nc3cccc(OC)c3)c(C)nc2C)c1	9%	-4%	11µM*[quencher]	22µM*	-1%	-3%
COc1ccc(C(=O)Nc2nc3c(s2)Cc2cc(OC)ccc2-3)cc1	2µM*	12%	4µM*[quencher]	-7%	3%	1%
CCOC(=O)C1=C(CSc2nc3c(cc2C#N)CN(C)CC3)OC(N)=C(C#N)C1c1ccccc1 (centres undefined)	28µM*	75%	?	-15%	-9%	-3%
CC1(C)CC(Nc2ccc(Nc3ccccc3)cc2)CC(C)(C)N1	?	-1%[14.2 µM]	28µM*[quencher]	?	-1%	-4%
CCOc1ccc2nc(N=NC3=C(O)CC(C)(C)CC3=O)sc2c1	14µM*	21%	-23%	-8%	-11%	-4%
COc1ccc(OC)c2sc(NC(=O)C(C)C)nc12	-22%	-3%	-14%	6%	-2%	-2%
O=C(Nc1ccc2nc(-c3ccc(Br)o3)[nH]c2c1)c1cccs1	?	6%	?	5%	4%	-2%
Cc1ccc(NC(=O)N2CCc3cc(S(=O)(=O)N4CCC(C)CC4)ccc32)cc1F	12%	.	-11%	?	-17%	28µM*[quencher]
COCCCNC(=O)c1ccc(-n2c(-c3ccccc3)cc3c2CCC(C)C3)cc1 (centres undefined)	15%	.	-23%	13µM*	7%	-5%
Cc1ccc(S(=O)(=O)Nc2ccc(Oc3cccnc3)nc2)cc1	0%	-5%	-9%	0%	5%	0%
Cc1sc(-c2ccncc2)nc1OC(=O)c1cc(Cl)cc(Cl)c1	28µM*	6%	-15%	-12%	2%	1%
Cc1ccc(CNc2oc(-c3ccc(COc4ccc(C)cc4)o3)nc2C#N)cc1	1%	.	?	13%	5%	7%
CN=C(c1ccco1)n1c(=S)nc(-c2ccco2)n(C)c1=S	28µM*	14%	-22%	?	-7%	-4%
SMILES	Tau fibril ThT	RGS12 GoLoco inh	Tau fluor cs	Tau fibril FP	TRb-SRC2 inh	TR SRC2 fluor cs
O=[N+]([O-])c1ccc(N2CCN(C(=S)c3cccc([N+](=O)[O-])c3)CC2)cc1	.	13µM*	-21%	?	4%	0%
Cc1ccc2c(CC(=O)Nc3cccc(C(F)(F)F)c3)coc2c1	1%	.	?	25µM*	-2%	-4%
O=C(NCc1cccs1)C1CCN(C(=O)N2CCOc3ccccc32)CC1	-11%	.	?	14%	-10%	0.56µM*[quencher]
NC(=S)n1[nH]c(-c2ccc([N+](=O)[O-])cc2)c(N=Nc2cccc(Cl)c2)c1=O	13µM*	12%	14µM*[quencher]	6%	-1%	-9%
CC(C)(C)c1ccc(OCc2ccc(C(=O)N/N=C/c3ccc([N+](=O)[O-])cc3)o2)cc1	?	1%	8.9µM*[quencher]	6%	5%	0%
COc1ccc(O)c(/C=c2/sc3nc4cc(C)c(C)cc4n3c2=O)c1	22µM*	17%	?	?	6%	-5%
COc1ccc(-n2nc3cc(C)c(N)c(Br)c3n2)cc1	14µM*	-27%	?	?	?	-28%
O=[N+]([O-])c1c(NCCCO)cc(Sc2ccc(Cl)cc2)c2nonc12	13µM*	0%	?	?	-8%	2%
COc1ccc(N2C(=O)[C@@H]3[C@H](C2=O)[C@H]2c4ccccc4C=CN2[C@@H]3C(=O)Nc2ccccc2)cc1	?	24%	?	-1%	1%	0%
COCCCNC(=O)c1cc2c(=O)n3cccc(C)c3nc2s1	-4%	.	-4%	2%	1%	6%
COCCn1c(SCC(=O)Nc2ccc(OC)c(S(N)(=O)=O)c2)nc2ccccc21	4%	4%	1%	0%	0%	0%
CCCCN1C(=O)/C(=C/C=C2\SCCN2C)SC1=S	14µM*	58%	?	?	5%	-5%
CC(C(=O)NCc1ccc(Cl)cc1)n1ccc2cc(S(=O)(=O)N3CCCC3)ccc21 (centres undefined)	7%	.	-29%	1%	-3%	-1%
CC1CCCN(c2ccc(C(=O)Nc3nnc(C4CC4)s3)cc2[N+](=O)[O-])C1 (centres undefined)	4µM*	-1%	-25%	?	3%	0%
Cc1ccn2c(CNC(C)CCn3cccn3)c(C(=O)N3CCCCCC3)nc2c1 (centres undefined)	-4%	-4%	-2%	1%	-2%	-2%
COCc1cc(C)nc(N/N=C/c2ccc(-c3ccc(Cl)cc3[N+](=O)[O-])o2)c1C#N	?	11%	-17%	-1%	6%	-3%
